Source: the supplement of paper PMC3545927
The other results are listed elsewhere or left out. The hit rate among all sequences tested is not known here.

Biological target: furin, P09958
Assay: furin cleavage Z-score vs untreated control; higher = more cleavage, active = 3.5 or more, inactive = 1 or less, 8 variable residues between constant flanks
Outline: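 Purified furin cleaved 8-mer peptides that were fused to a cDNA oligonucleotide and held on magnetic beads by their N-terminus. Each 0.01 ml reaction used a 1:10 enzyme:substrate ratio in 50 mM HEPES pH 7.5 with CaCl2 and NaCl and ran 7.5, 15 or 30 min. Released DNA was adapter-tagged by PCR and sequenced, and read counts gave abundance. The cleavage Z-score came from log counts against furin-free reactions, lowess-adjusted and scaled by median absolute deviation.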

furin, P09958, sequence (P09958 whole entry): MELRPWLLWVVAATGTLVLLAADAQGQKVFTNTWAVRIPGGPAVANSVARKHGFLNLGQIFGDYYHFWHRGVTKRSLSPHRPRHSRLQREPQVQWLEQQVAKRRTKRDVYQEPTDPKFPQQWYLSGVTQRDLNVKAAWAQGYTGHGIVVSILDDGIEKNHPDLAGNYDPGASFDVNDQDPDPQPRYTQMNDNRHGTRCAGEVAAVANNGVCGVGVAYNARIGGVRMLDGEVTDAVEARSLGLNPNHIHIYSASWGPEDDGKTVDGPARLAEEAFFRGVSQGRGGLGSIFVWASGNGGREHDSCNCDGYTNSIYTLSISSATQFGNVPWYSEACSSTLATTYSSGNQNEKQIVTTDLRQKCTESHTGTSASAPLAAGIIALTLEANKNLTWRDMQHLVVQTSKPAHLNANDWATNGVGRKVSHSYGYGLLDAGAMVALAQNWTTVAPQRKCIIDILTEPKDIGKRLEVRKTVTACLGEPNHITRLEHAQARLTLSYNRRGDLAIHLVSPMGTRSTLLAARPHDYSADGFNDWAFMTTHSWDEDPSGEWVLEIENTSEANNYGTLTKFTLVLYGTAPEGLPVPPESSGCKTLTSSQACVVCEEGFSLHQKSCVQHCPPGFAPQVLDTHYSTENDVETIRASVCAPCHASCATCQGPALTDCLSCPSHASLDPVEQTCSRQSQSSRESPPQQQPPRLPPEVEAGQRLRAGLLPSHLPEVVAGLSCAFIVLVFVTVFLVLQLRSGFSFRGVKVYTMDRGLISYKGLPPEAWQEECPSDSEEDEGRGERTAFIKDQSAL

Sequence	furin cleavage Z-score (7.5 min)	furin cleavage Z-score (15 min)	furin cleavage Z-score (30 min)
CAVVCCSMYYAGNASASA [HC2069]	-0.54 (inactive)	-0.258 (inactive)	-1.53 (inactive)
CAYVQMVIIKAGNASASA [HC627]	-1.63 (inactive)	-1.94 (inactive)	-0.568 (inactive)
CAKQFRALRSAGNASASA [FS-1595]	4.54 (active)	5.86 (active)	4.56 (active)
CAAGRRALRSAGNASASA [FS-1182]	4.32 (active)	4.3 (active)	3.06
CAQLVRALRSAGNASASA [FS-848]	7.22 (active)	7.99 (active)	7.1 (active)
CAAGTRTIASAGNASASA [HC703]	0.83 (inactive)	0.675 (inactive)	0.11 (inactive)
CAKNGRPLRSAGNASASA [FS-341]	0.926 (inactive)	2.59	0.891 (inactive)
CAGCPERLASAGNASASA [HC386]	1.74	0.605 (inactive)	-0.259 (inactive)
CAVRARFVRFAGNASASA [FS-1433]	9.46 (active)	9.43 (active)	8.99 (active)
CALRIRNVRFAGNASASA [FS-1465]	2.76	6.35 (active)	7.62 (active)
CAVYVRVSRFAGNASASA [FS-518]	3.44	4.83 (active)	6.25 (active)
CAREARAVIFAGNASASA [FS-3186]	-0.327 (inactive)	-0.0656 (inactive)	2.23
CAVYARVSRFAGNASASA [FS-517]	0.958 (inactive)	0.514 (inactive)	2.26
CASRLRFDRFAGNASASA [FS-505]	-0.495 (inactive)	0.902 (inactive)	-0.181 (inactive)
CAVRCCSMSYAGNASASA [HC2013]	0.204 (inactive)	-0.014 (inactive)	0.753 (inactive)
CAALEVVTSTAGNASASA [HC2263]	0.411 (inactive)	-0.918 (inactive)	-0.927 (inactive)
CADSDAESYSAGNASASA [HC1350]	-0.915 (inactive)	-2 (inactive)	-1.07 (inactive)
CAHTPCSAHLAGNASASA [HC2475]	-0.788 (inactive)	-1.31 (inactive)	-0.643 (inactive)
CARPARSGGPAGNASASA [FS-2735]	-0.759 (inactive)	-1.01 (inactive)	-0.741 (inactive)
CARPARLVPAAGNASASA [FS-2398]	-0.162 (inactive)	-1.02 (inactive)	-0.581 (inactive)
CARPARSVGSAGNASASA [FS-2736]	6.91 (active)	7.69 (active)	6.7 (active)
CAAQKRSVGSAGNASASA [FS-2626]	0.58 (inactive)	0.683 (inactive)	-0.853 (inactive)
CARPARSVSKAGNASASA [FS-2498]	4.36 (active)	6.03 (active)	6.77 (active)

Sequence	furin cleavage Z-score (7.5 min)	furin cleavage Z-score (15 min)	furin cleavage Z-score (30 min)
CAKKHKKKRVAGNASASA [FS-1538]	-1.41 (inactive)	-0.885 (inactive)	0.391 (inactive)
CAWNKRKKRQAGNASASA [FS-968]	13.9 (active)	14.4 (active)	10.5 (active)
CAEMKRKKRVAGNASASA [FS-1521]	6.73 (active)	7.44 (active)	8.54 (active)
CATHSRKKRQAGNASASA [FS-201]	8.08 (active)	7.91 (active)	8.14 (active)
CASTPCSDHLAGNASASA [HC2531]	0.0703 (inactive)	0.929 (inactive)	-0.421 (inactive)
CARPARYRRGAGNASASA [FS-861]	11.5 (active)	11.1 (active)	8.69 (active)
CAKPARYRRGAGNASASA [FS-813]	12.3 (active)	12.4 (active)	9.69 (active)
CARPARDEGGAGNASASA [FS-2050]	-0.0204 (inactive)	-1.47 (inactive)	-0.304 (inactive)
CAERGFFYTPAGNASASA [EK9]	-0.00549 (inactive)	-1.03 (inactive)	-0.153 (inactive)
CAVVCCSMSFAGNASASA [HC2087]	-0.658 (inactive)	0.464 (inactive)	-0.984 (inactive)
CAEKVTSTWVAGNASASA [HC2174]	-0.438 (inactive)	1.1	-0.0879 (inactive)
CAEGQRKRRNAGNASASA [FS-19]	11.4 (active)	10.7 (active)	8.22 (active)
CACCRRKRRNAGNASASA [FS-1188]	10.9 (active)	10.1 (active)	9.12 (active)
CAGCTTPCSGAGNASASA [HC1956]	-0.873 (inactive)	-0.658 (inactive)	-0.0577 (inactive)
CAGGAARALAAGNASASA [HC233]	0.841 (inactive)	-0.114 (inactive)	-0.813 (inactive)
CAWTPCSGSWAGNASASA [HC1828]	-0.899 (inactive)	-0.739 (inactive)	-0.599 (inactive)
CAEVVTSEWVAGNASASA [HC2212]	0.969 (inactive)	-0.725 (inactive)	-0.598 (inactive)
CATTPCSISWAGNASASA [HC1884]	1.02	2.64	0.615 (inactive)
CARSIRSTGSAGNASASA [FS-1971]	8.51 (active)	7.83 (active)	8.71 (active)
CARSIRSSQNAGNASASA [FS-2806]	3.82 (active)	4.88 (active)	5.06 (active)
CARSIRSVAIAGNASASA [FS-3081]	-0.459 (inactive)	0.367 (inactive)	2.74
CARSDRSVPSAGNASASA [FS-2236]	-0.464 (inactive)	-1.02 (inactive)	-0.799 (inactive)
